Results from PubChem BioAssay AID1159580 (chemical genetic matrix, 2015).
The campaign covered roughly 5,500 compounds. About 2,000 (36%) were called active. Inconclusive results (about 18%) are left out. Cut-off read from the data, not from the text of the source: active = normalized growth mostly below about 0.91 (no sharp cut-off); inconclusive = no clear call, values can overlap the other calls; inactive = mostly above about 0.92. The list shows a part of the results.

Assay: chemical genetic growth profiling, strain panel (AID 1159580);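 note: tested at 20 µM; growth read once vehicle control cultures reached saturation at 30 °C; 1 = growth at the plate median or of vehicle wells; lower values mean less growth of the strain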
Settings: growth OD

Measured: normalized growth

CC1(C)C(C(Cl)Cl)C2(Cl)C(Cl)C(Cl)C1(Cl)C2(Cl)Cl (centres undefined)
inactive: S. cerevisiae deletion strains, locus YJR043C, strain POL32, active compounds read low 0.978 | S. cerevisiae deletion strains, locus YJR075W, strain HOC1, active compounds read low 0.985 | S. cerevisiae deletion strains, locus YKL009W, strain mrt4, active compounds read low 0.965 | S. cerevisiae deletion strains, locus YKL068W, active compounds read low 0.983 | S. cerevisiae deletion strains, locus YKL085W, strain MDH1 (second series), active compounds read low 0.973 | S. cerevisiae deletion strains, locus YKL085W, strain MDH1, active compounds read low 0.973 | S. cerevisiae deletion strains, locus YKL160W, strain elf1, active compounds read low 0.969 | S. cerevisiae deletion strains, locus YKL190W, strain CNB1, active compounds read low 0.997 | S. cerevisiae deletion strains, locus YKR001C, strain vps1, active compounds read low 0.964 | S. cerevisiae deletion strains, locus YKR026C, strain gcn3, active compounds read low 0.989 | S. cerevisiae deletion strains, locus YKR091W, strain srl3, active compounds read low 0.985 | S. cerevisiae deletion strains, locus YLL001W, strain dnm1, active compounds read low 0.994 | S. cerevisiae deletion strains, locus YLL026W, active compounds read low 0.981 | S. cerevisiae deletion strains, locus YLL041C, strain sdh2, active compounds read low 0.989 | S. cerevisiae deletion strains, locus YLR027C, strain aat2, active compounds read low 0.97 | S. cerevisiae deletion strains, locus YLR039C, strain RIC1, active compounds read low 0.883 | S. cerevisiae deletion strains, locus YLR058C, strain SHM2, active compounds read low 0.983 | S. cerevisiae deletion strains, locus YLR102C, strain apc9, active compounds read low 0.979 | S. cerevisiae deletion strains, locus YLR221C, strain rsa3, active compounds read low 0.961 | S. cerevisiae deletion strains, locus YLR258W, strain gsy2, active compounds read low 0.975 | S. cerevisiae deletion strains, locus YLR262C, strain YPT6, active compounds read low 0.884 | S. cerevisiae deletion strains, locus YLR268W, strain sec22, active compounds read low 0.97 | S. cerevisiae deletion strains, locus YLR320W, strain mms22, active compounds read low 0.878 | S. cerevisiae deletion strains, locus YLR330W, strain CHS5, active compounds read low 0.991 | S. cerevisiae deletion strains, locus YLR342W, strain FKS1 (second series), active compounds read low 0.913 | S. cerevisiae deletion strains, locus YLR342W, strain FKS1, active compounds read low 0.964 | S. cerevisiae deletion strains, locus YLR357W, strain rsc2, active compounds read low 0.993 | S. cerevisiae deletion strains, locus YLR370C, strain arc18, active compounds read low 0.991 | S. cerevisiae deletion strains, locus YLR371W, strain rom2, active compounds read low 0.968 | S. cerevisiae deletion strains, locus YLR384C, strain iki3, active compounds read low 0.974 | S. cerevisiae deletion strains, locus YLR418C, strain cdc73, active compounds read low 0.879 | S. cerevisiae deletion strains, locus YML016C, strain PPZ1, active compounds read low 0.986 | S. cerevisiae deletion strains, locus YML032C, strain rad52, active compounds read low 0.956 | S. cerevisiae deletion strains, locus YML120C, strain ndi1, active compounds read low 0.983 | S. cerevisiae deletion strains, locus YML124C, strain tub3, active compounds read low 0.976 | S. cerevisiae deletion strains, locus YMR058W, strain fet3, active compounds read low 0.991 | S. cerevisiae deletion strains, locus YMR078C, strain ctf18, active compounds read low 0.953 | S. cerevisiae deletion strains, locus YMR125W, strain sto1, active compounds read low 0.995 | S. cerevisiae deletion strains, locus YMR129W, active compounds read low 0.972 | S. cerevisiae deletion strains, locus YMR205C, strain PFK2, active compounds read low 0.883 | S. cerevisiae deletion strains, locus YMR223W, strain ubp8, active compounds read low 0.963 | S. cerevisiae deletion strains, locus YMR231W, strain pep5, active compounds read low 0.977 | S. cerevisiae deletion strains, locus YMR263W, strain SAP30, active compounds read low 0.988 | S. cerevisiae deletion strains, locus YMR307W, strain GAS1, active compounds read low 0.967 | S. cerevisiae deletion strains, locus YNL067W, strain RPL9B, active compounds read low 0.993 | S. cerevisiae deletion strains, locus YNL128W, strain TEP1, active compounds read low 0.992 | S. cerevisiae deletion strains, locus YNL153C, strain GIM3, active compounds read low 0.988 | S. cerevisiae deletion strains, locus YNL209W, strain ssb2, active compounds read low 0.979 | S. cerevisiae deletion strains, locus YNL233W, strain BNI4, active compounds read low 0.999 | S. cerevisiae deletion strains, locus YNL248C, strain rpa49, active compounds read low 0.99 | S. cerevisiae deletion strains, locus YNL250W, strain rad50, active compounds read low 0.95 | S. cerevisiae deletion strains, locus YNL271C, strain bni1, active compounds read low 0.975 | S. cerevisiae deletion strains, locus YNL298W, strain CLA4, active compounds read low 0.958 | S. cerevisiae deletion strains, locus YNL322C, strain KRE1 (second series), active compounds read low 0.979 | S. cerevisiae deletion strains, locus YNL322C, strain KRE1, active compounds read low 0.987 | S. cerevisiae deletion strains, locus YNR049C, strain mso1, active compounds read low 0.985 | S. cerevisiae deletion strains, locus YNR052C, strain pop2, active compounds read low 0.963 | S. cerevisiae deletion strains, locus YOL006C, strain TOP1, active compounds read low 0.926 | S. cerevisiae deletion strains, locus YOL012C, strain htz1 1.18 | S. cerevisiae deletion strains, locus YOL147C, strain pex11, active compounds read low 0.973 | S. cerevisiae deletion strains, locus YOR001W, strain rrp6, active compounds read low 0.995 | S. cerevisiae deletion strains, locus YOR061W, strain CKA2, active compounds read low 0.992 | S. cerevisiae deletion strains, locus YOR069W, strain VPS5, active compounds read low 0.985 | S. cerevisiae deletion strains, locus YOR070C, strain gyp1, active compounds read low 0.991 | S. cerevisiae deletion strains, locus YOR080W, strain dia2, active compounds read low 0.974 | S. cerevisiae deletion strains, locus YOR083W, strain WHI5, active compounds read low 0.982 | S. cerevisiae deletion strains, locus YOR106W, strain vam3, active compounds read low 0.95 | S. cerevisiae deletion strains, locus YOR136W, strain idh2, active compounds read low 0.978 | S. cerevisiae deletion strains, locus YOR144C, strain elg1, active compounds read low 0.967 | S. cerevisiae deletion strains, locus YOR184W, strain ser1, active compounds read low 0.879 | S. cerevisiae deletion strains, locus YOR265W, strain rbl2, active compounds read low 0.98 | S. cerevisiae deletion strains, locus YOR270C, strain vph1, active compounds read low 0.922 | S. cerevisiae deletion strains, locus YOR290C, strain snf2, active compounds read low 0.977 | S. cerevisiae deletion strains, locus YOR316C, strain cot1, active compounds read low 0.973 | S. cerevisiae deletion strains, locus YPL051W, strain arl3, active compounds read low 0.937 | S. cerevisiae deletion strains, locus YPL055C, strain LGE1, active compounds read low 0.981 | S. cerevisiae deletion strains, locus YPL078C, strain atp4, active compounds read low 0.988 | S. cerevisiae deletion strains, locus YPL106C, strain sse1, active compounds read low 0.984 | S. cerevisiae deletion strains, locus YPL240C, strain hsp82, active compounds read low 0.982 | S. cerevisiae deletion strains, locus YPL241C, strain CIN2, active compounds read low 0.988 | S. cerevisiae deletion strains, locus YPR119W, strain clb2, active compounds read low 0.973 | S. cerevisiae deletion strains, locus YPR141C, strain kar3, active compounds read low 0.963 | S. cerevisiae deletion strains, locus YPR163C, strain tif3, active compounds read low 0.946 | S. cerevisiae deletion strains, locus YPR167C, strain met16, active compounds read low 0.978 | S. cerevisiae deletion strains, strain wtn01, active compounds read low 0.966 | S. cerevisiae strains, strain wild type, active compounds read low 0.986
active: S. cerevisiae deletion strains, locus YLR262C, strain YPT6 (second series), active compounds read low 0.817 | S. cerevisiae deletion strains, locus YNL071W, strain lat1, active compounds read low 0.834 | S. cerevisiae deletion strains, locus YNL307C, strain MCK1, active compounds read low 0.778
